Screens: PubChem BioAssay, Broad Institute
The full list was thinned out, with hits kept by preference.
Tg IFNy HTS = inhibitors of Toxoplasma gondii growth with IFN-gamma; Toxoplasma gondii growth in IFN-gamma-treated host cells; hits give low values; activity change, negative = inhibition, % (test concentration not listed); actives 3.8% (n = 69,000); in the data active = activity change below about -70%, passing the limit was not always enough;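 note: host cells are HeLa cells infected with Toxoplasma gondii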
Each line names hits and unclear results; the compound was inactive in the other large screens; ! = not active in a repeat.

COc1nc(N)nc2c1ncn2[C@@H]1O[C@H](CO)[C@@H](O)[C@@H]1O	none
CC(=O)[C@H]1CC[C@H]2[C@@H]3CCC4=CC(=O)CC[C@]4(C)[C@H]3[C@H](O)C[C@]12C	none
Fc1cccc(CN2CCN(Cc3cnc(-c4ccccc4)nc3)CC2)c1	none
O=C(c1ccc2nc(NC(=O)C34CC5CC(CC(C5)C3)C4)sc2c1)N1CCCCC1	Tg IFNy HTS -85
Cc1ccc(-c2cc(O)c3c(c2)CN(C(=O)c2cccc(F)c2)CCO3)s1	Tg IFNy HTS -70
Cc1cccc(C)c1NC(=O)C(c1ccc(Cl)cc1Cl)N(C)C(=O)C(C)O (stereo not given)	none
COC(=O)c1c(NCc2ccccc2F)c2cccc(Cl)c2[nH]c1=O	none
COc1cccc(-c2[nH]ncc2CN2CCCC(O)(c3ccc(F)cc3)CC2)c1 (stereo not given)	none
CC1N(Cc2cccnc2)C(=O)COC12CCN(Cc1cnn(C)c1)CC2 (stereo not given)	none
O=C(c1cc2cccnc2n(Cc2ccc(F)cc2)c1=O)N1CCN(c2ccc(F)cc2)CC1	Tg IFNy HTS -95.2
CCN(CC)c1ncnc2c1cnn2CC(=O)N1CCN(c2ccccc2)CC1	none
CCC(C(=O)N1C[C@H]2CC=CC[C@H]2C1)N1Cc2ccccc2C1=O (stereo not given in full)	none
COc1ccc(-c2ccccc2[C@@H]2[C@@H](C#N)N(C(=O)NC(C)C)[C@H]2CO)cc1	none
COc1ccc(-c2nsc3c(SCc4ccccc4)ncnc23)cc1	none
Cc1ccc(C(=O)N2CCC(N3CCCC3)CC2C(=O)O)cn1 (stereo not given)	none
Cc1ccc(CN2C[C@@H]3COC[C@@]3(Cc3nnc(C4CC4)o3)C2)o1	none
COCCN(C)C(=O)c1ccc2nnc3ncn(CC(C)C)c3c2c1	none
Cn1ccnc1-c1ccccc1C(=O)N1C[C@@H]2[C@H](C1)[C@H]1CC[C@@H]2O1	none
Cc1ccc(NC(=O)CN2C(=O)CCc3cc(S(=O)(=O)N4CCCC4)ccc32)cc1C	none
Cc1ccc(-c2nnc(-c3nc(NCc4cccc(F)c4)c4ccccc4n3)o2)cc1	none
O=S(=O)(Cc1ccc(Cl)cc1)CC(O)COc1ccc(F)cc1 (stereo not given)	none
CCS(=O)(=O)N1CCC2(CC1)OC(=O)C(C)=C2C(=O)NCCCN1CCCC1=O	none
Cc1ccc(NC(=O)CN2C(=O)CCc3cc(S(=O)(=O)N4CCC(C)CC4)ccc32)cc1F	none
Cn1nc(C(=O)O)c2c1CCN(C(=O)C1(C)CCCO1)C2 (stereo not given)	none
Cc1cccc(C)c1NC(=O)Cn1ncc2c(N3CCCC3)ncnc21	none
Cc1ccc(CNC(=O)c2nnn(Cc3nc(-c4ccc(C)cc4)oc3C)c2C)cc1	Tg IFNy HTS -94
O=S(=O)(Cc1noc(-c2ccsc2)n1)c1ccccn1	none
CCCN1C(=O)CCc2cc(NC(=O)c3cc4ccccc4[nH]3)ccc21	none
CC[C@H]1C[C@@H](NC(=O)c2ccccc2)C[C@@H](c2ccccc2OCC(N)=O)O1	none
Cc1cccc(C(=O)N2CCc3onc(COCC4CC4)c3C2)c1	none
CSc1nncc(-c2ccc(Cl)cc2)n1	none
COc1cc(C)c(C)cc1S(=O)(=O)N1CCN(Cc2csc(C)n2)CC1	none
Cn1ccnc1CN1CCCN(c2ccc3c(c2)OCCO3)CC1	none
CN(C)N1C(=O)CC(NCc2ccccc2)C1=O (stereo not given)	none
CSc1sc(C(=O)Sc2ccc(Cl)cc2)cc1S(=O)(=O)C(C)C	Tg IFNy HTS -78.9
CC12CCC3c4ccc(O)cc4CCC3C1CCC2=O (stereo not given)	none
C=CCNC(=O)CSc1ncc2c(n1)CC(C)(C)CC2=O	none
OCCN1CCN(CCCN2c3ccccc3Sc3ccc(Cl)cc32)CC1	Tg IFNy HTS -100!
CCN1c2cc(C)ccc2-n2cccc2C12CCN(C(=O)Nc1cc(Cl)ccc1C)CC2	none
[Cl][Ru]([Cl])([Cl])[Cl].c1ccc2[nH]ncc2c1.c1ccc2[nH]ncc2c1	none
CCOc1ccc(S(=O)(=O)NCCc2csc(-c3cccc(F)c3)n2)cc1	none
Cn1cc(-c2[nH]c3cc(NC(=O)[C@H](N)C4CCCCC4)cc4c3c2C=NNC4=O)cn1	Tg IFNy HTS -78
OC1(c2ccccc2)c2ccccc2-c2ccccc21	none
COc1ccc(CC(=O)N2CCC3(CC2)Nc2ccc(Cl)cc2-n2cccc23)cc1	none
COc1ccc(C(=O)NCCc2csc(-c3cccc(F)c3)n2)cc1	none
O=S(=O)(Cc1nc(-c2ccsc2)no1)c1ccc(Cl)cc1	none
Cc1nn(CC(C)C(=O)N2CCCC2c2ncc3c(n2)CCNC3)c(C)c1C (stereo not given)	none
O=C(Cn1ncc2c(N3CCCCC3)ncnc21)NC1CCN(Cc2ccccc2)CC1	none
c1cncc(CN(Cc2ccsc2)Cc2cccc3c2OCO3)c1	none
FC(F)(F)c1cc(Oc2ccccc2)ncc1-c1nnc(-c2ccccc2Cl)o1	none
Oc1cc(O)c2c(c1)O[C@H](c1ccc(O)c(O)c1)[C@H](O)[C@H]2c1c(O)cc(O)c2c1O[C@H](c1ccc(O)c(O)c1)[C@@H](O)C2	none
Cn1c(-c2ccc(Cl)cc2)cc2ccccc21	none
CC(C)(C)c1ccc(C(=O)NCCc2csc(-c3ccc(F)cc3)n2)cc1	none
Cc1cccc(NC(=O)COc2nc(C)nc3ccccc23)c1	none
CN(C)C(=O)NC[C@@H]1CCC[C@]2(CCN(CC3CCOCC3)C2)O1	none
Nc1nc(NCCc2ccc(O)cc2)nc2nc(-c3ccco3)nn12	Tg IFNy HTS -80
COC(=O)c1sccc1NC(=O)c1nc(-c2ccc(C)cc2)n2c1CCCCC2	Tg IFNy HTS -97
COc1ccc(C(=O)N(c2cc(OC)cc(OC)c2)C2(C(=O)NCc3ccccc3)CCN(C(C)=O)CC2)cc1	none
Cc1ncc(-c2ccncc2)c(CN(C)S(=O)(=O)c2ccc3c(c2)NC(=O)C(C)O3)n1 (stereo not given)	none
O=C(O)[C@H]1C[C@H](C(=O)NCc2cccnc2)CN(Cc2cc3ccccc3o2)C1	none
Cc1oc(-c2ccc(NC(=O)c3cccc(N(C)C)c3)cc2)nc1Cn1cccn1	Tg IFNy HTS -86
CCOc1ccc(-c2nc(CN3CCN(C(=O)Nc4ccc(Cl)cc4)CC3)c(C)o2)cc1	none
CCN(CC)C(=O)CC1CC2(CCN(S(=O)(=O)C3CC3)CC2)Oc2ccccc21 (stereo not given)	none
Cc1csc(CN2CCOc3c(O)cc(-c4ccc(C)s4)cc3C2)n1	none
O=C(c1ccc(Cn2cnnn2)cc1)N1[C@H]2CCNC[C@@H]1CC2	none
O=C(Nc1cccnc1)c1cc(-c2cnc(N3CCCC3)nc2)cn1CC1CC1	none
Cc1cccc(N(CCCC(=O)Nc2cccnc2)S(C)(=O)=O)c1	none
CCOC(=O)c1cnc2ccc(C(=O)OC)cc2c1Nc1ccc(C(=O)O)cc1	none
CC12CCC3c4ccc(OC(=O)c5ccccc5)cc4CCC3C1CCC2O (stereo not given)	none
O=C(Nc1cnn(Cc2cccc(F)c2)c1)C1OCCc2ccccc21 (stereo not given)	Tg IFNy HTS -97
COc1ccc(CNC(=O)c2nnn(Cc3nc(-c4ccc(C)cc4)oc3C)c2C)c(OC)c1	Tg IFNy HTS -99
CC(c1ccccc1)n1c(SCC(=O)c2csc3ccccc23)n[nH]c1=O (stereo not given)	Tg IFNy HTS -79
Cc1ncc(CN2CCC3(CC2)CC(NS(C)(=O)=O)CCO3)[nH]1 (stereo not given)	none
Cc1ccc(CN2CCC(CNC(=O)Cn3c4ccccc4c4cnn(C)c(=O)c43)C2)cc1 (stereo not given)	none
O=C(CC1N=C2c3ccccc3N=C(SCc3cccc(F)c3)N2C1=O)NCc1ccccc1 (stereo not given)	none
COc1ccc(-c2nnc(SCC(=O)N3CCN(C(=O)c4ccco4)CC3)o2)cc1	none
C=CCN1C(=O)CCC12CCN(C(=O)c1ccnn1C)CC2	none
COc1ccccc1/C=C/CN1CC2CCCN2C[C@H]1C (stereo not given in full)	Tg IFNy HTS -79
CCN(CC)CCCNC(=O)c1ccc2ccc(N3CCC(C)CC3)n2c1	none
C[C@H](CO)N1C[C@H](C)[C@H](CN(C)C(=O)[C@@H](Cc2ccccc2)N(C)C)OCc2ccccc2-c2c(n(C)c3ccccc23)C1=O	Tg IFNy HTS -72
CCCNc1nc(-c2nnc(-c3cccc(C)c3)o2)nc2ccccc12	Tg IFNy HTS -98
Cc1nc(CN2CCN(C)C3(CCN(Cc4ccco4)CC3)C2=O)cs1	none
